This passage reports outcome and AC50 results from PubChem BioAssay (EPA / NIEHS).

As usually defined, the AC50 is the concentration giving half of the maximal activity seen.

Assay [1] has as its target Myc proto-oncogene protein (Homo sapiens) (UniProt P01106). Briefly: ATG_Myc_CIS: Attagene CIS-FACTORIAL HepG2 Assay for human Myelocytomatosis (Myc) Proto-Oncogene Transcription Factor (AID 2282990). Conditions: HepG2, Attagene cis-reporter transcription factor activity; actives raise or lower the signal. In outline: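 HepG2, transient MRTU transfection (cis promoters, endogenous TFs); 24 h dosing; TriZol RNA → oligo(dT) RT → PCR → 6-FAM primer extension → HpaI cut → CE. Bidirectional fit vs DMSO.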

Assay [2] can be described thus: ATG_NF_kB_CIS: Attagene CIS-FACTORIAL HepG2 Assay for human Nuclear Factor Kappa B (NF-kB) (AID 2282991). As to conditions: HepG2 Attagene cis-factorial NF-kB reporter mRNA; actives raise or lower the signal. The essentials: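 HepG2 cells transfected with cis-promoter-driven reporter units, so endogenous transcription factor activity is measured. Reporter mRNA quantified 24 h after dosing by RT-PCR and capillary electrophoresis, with bidirectional fitting against DMSO.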

A short description of assay [3]: ATG_NRF2_ARE_CIS: Attagene CIS-FACTORIAL HepG2 Assay for human Nuclear Factor Erythroid 2 Related Factor 2 (NFR2) response to Antioxidant Response Elements (ARE) (AID 2282992). As to conditions: HepG2 Attagene ARE/NRF2 reporter, transcription factor activity; actives raise or lower the signal. The essentials: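 Endogenous transcription factor activity read out as reporter transcript levels (RT-PCR plus capillary electrophoresis, fluorescence) in transiently transfected HepG2 cells. Measured at 24 h after dosing; gain or loss of signal fitted versus DMSO.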

The nature of assay [4]: ATG_Oct_MLP_CIS: Attagene CIS-FACTORIAL HepG2 Assay for human Octamer-Binding Transcription Factor (Oct) (AID 2282993). Conditions: HepG2 Attagene cis-factorial Oct reporter, mRNA; actives raise or lower the signal. The essentials: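 Readout is reporter transcript level from RT-PCR with fluorescent primer extension and capillary electrophoresis, fitted in both directions against DMSO. Transfected HepG2 reporter units report endogenous factor activity after 24 h dosing.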

For assay [5], the target named is Cellular tumor antigen p53 (Homo sapiens) (UniProt P04637). Put plainly: ATG_p53_CIS: Attagene CIS-FACTORIAL HepG2 Assay for human p53 Transcription Factor (AID 2282994). As to conditions: HepG2 p53 cis-element reporter, Attagene mRNA; actives raise or lower the signal. In outline:
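Endogenous p53 activity read in transiently transfected HepG2 from a cis-element-driven reporter transcript after 24 h exposure. RNA reverse-transcribed, PCR-amplified, fluorescently labelled and sized by capillary electrophoresis; gain or loss fitted against DMSO baseline.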

Assay [6] has as its target human Peroxisome Proliferator-activated Receptor alpha (PPARa), PPARA (gene 5465) (UniProt Q07869). Briefly: ATG_PPARa_TRANS: Attagene TRANS-FACTORIAL HepG2 Assay for human Peroxisome Proliferator-activated Receptor alpha (PPARa) (AID 2283001; active = hit-call score of the fitted dose curve at least 0.9, where 1 is the maximum). The essentials:
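Transfected HepG2 cells treated with test chemical for 24 h. RNA isolated, reverse-transcribed with oligo(dT), PCR-amplified, FAM-labelled and HpaI-digested. Fragments sized by capillary electrophoresis; gain-of-signal fit relative to DMSO.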

Assay [7] has as its target human Peroxisome Proliferator-activated Receptor delta (PPARd), PPARD (gene 5467) (UniProt Q03181). Put plainly: ATG_PPARd_TRANS: Attagene TRANS-FACTORIAL HepG2 Assay for human Peroxisome Proliferator-activated Receptor delta (PPARd) (AID 2283002; active = hit-call score of the fitted dose curve at least 0.9, where 1 is the maximum). In outline:
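Transient HepG2 transfection (multiple GAL4-UAS RTUs, chimeric receptor-Gal4); 24 h dosing; total RNA → oligo(dT) RT → PCR → 6-FAM primer extension → HpaI cut → CE. Positive direction vs DMSO.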

The target in assay [8] is Peroxisome proliferator-activated receptor gamma (Homo sapiens) (UniProt P37231). Briefly: ATG_PPARg_TRANS: Attagene TRANS-FACTORIAL HepG2 Assay for human Peroxisome Proliferator-activated Receptor-gamma (PPARg) (AID 2283007; active = hit-call score of the fitted dose curve at least 0.9, where 1 is the maximum). The essentials: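 HepG2 cells are transiently transfected with GAL4-UAS reporter units driven by chimeric NR-Gal4 fusions and dosed for 24 h. Reporter mRNA is quantified by RT-PCR, 6-FAM labelling, HpaI digestion and capillary electrophoresis. Induction is scored against DMSO.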
Chain of Peroxisome proliferator-activated receptor gamma (Homo sapiens) (P37231 whole entry, looked up, the tested form may be a part): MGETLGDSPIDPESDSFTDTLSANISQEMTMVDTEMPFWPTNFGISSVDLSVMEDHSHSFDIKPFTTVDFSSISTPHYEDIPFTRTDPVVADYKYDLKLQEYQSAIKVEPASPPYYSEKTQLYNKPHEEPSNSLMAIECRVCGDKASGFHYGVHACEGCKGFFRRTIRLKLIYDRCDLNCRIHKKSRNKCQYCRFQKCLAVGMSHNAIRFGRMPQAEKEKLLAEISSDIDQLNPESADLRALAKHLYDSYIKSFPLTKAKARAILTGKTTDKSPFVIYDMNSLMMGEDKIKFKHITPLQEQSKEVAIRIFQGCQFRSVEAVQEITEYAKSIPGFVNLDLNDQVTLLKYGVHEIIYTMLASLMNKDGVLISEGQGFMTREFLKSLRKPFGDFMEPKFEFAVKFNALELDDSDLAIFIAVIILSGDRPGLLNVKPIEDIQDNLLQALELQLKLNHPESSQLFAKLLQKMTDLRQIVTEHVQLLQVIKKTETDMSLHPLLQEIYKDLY

The target in assay [9] is human RAR-related Orphan Receptor beta (RORb), RORB (gene 6096) (UniProt Q92753). Briefly: ATG_RORb_TRANS: Attagene TRANS-FACTORIAL HepG2 Assay for human RAR-related Orphan Receptor beta (RORb) (AID 2283010; active = hit-call score of the fitted dose curve at least 0.9, where 1 is the maximum). The essentials: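 HepG2, transient MRTU transfection (GAL4-UAS reporters, exogenous NR-Gal4 chimeras); 24 h compound exposure; total RNA → RT-PCR → 6-FAM primer extension → HpaI digest → CE fluorescence. Positive direction vs DMSO baseline.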
Chain of human RAR-related Orphan Receptor beta (RORb), RORB (gene 6096) (Q92753 whole entry, looked up, the tested form may be a part): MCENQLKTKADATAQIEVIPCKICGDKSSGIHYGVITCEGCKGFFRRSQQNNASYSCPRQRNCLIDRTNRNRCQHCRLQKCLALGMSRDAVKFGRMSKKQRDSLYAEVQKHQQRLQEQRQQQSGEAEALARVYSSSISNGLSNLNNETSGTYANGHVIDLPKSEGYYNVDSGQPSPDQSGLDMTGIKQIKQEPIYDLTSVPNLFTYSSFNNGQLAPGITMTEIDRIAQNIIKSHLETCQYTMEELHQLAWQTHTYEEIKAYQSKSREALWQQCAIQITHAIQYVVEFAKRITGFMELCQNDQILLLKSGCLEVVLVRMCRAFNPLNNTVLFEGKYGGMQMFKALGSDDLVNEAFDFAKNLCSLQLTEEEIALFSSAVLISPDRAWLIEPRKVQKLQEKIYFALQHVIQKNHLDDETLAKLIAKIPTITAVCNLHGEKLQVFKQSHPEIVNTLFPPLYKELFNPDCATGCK

The target of assay [10] is human Retinoic Acid Receptor beta (RARb), RARB (gene 5915) (UniProt P10826). Briefly: ATG_RARb_TRANS: Attagene TRANS-FACTORIAL HepG2 Assay for human Retinoic Acid Receptor beta (AID 2283004; active = hit-call score of the fitted dose curve at least 0.9, where 1 is the maximum). The essentials: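 HepG2 cells transiently transfected with multiplexed GAL4-UAS reporter units expressing chimeric NR–Gal4 fusions; 24 h compound exposure. Reporter mRNA quantified by RT-PCR, 6-FAM labelling, HpaI digestion and capillary electrophoresis; gain-of-signal fitted against DMSO baseline.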
Chain of human Retinoic Acid Receptor beta (RARb), RARB (gene 5915) (P10826 whole entry, looked up, the tested form may be a part): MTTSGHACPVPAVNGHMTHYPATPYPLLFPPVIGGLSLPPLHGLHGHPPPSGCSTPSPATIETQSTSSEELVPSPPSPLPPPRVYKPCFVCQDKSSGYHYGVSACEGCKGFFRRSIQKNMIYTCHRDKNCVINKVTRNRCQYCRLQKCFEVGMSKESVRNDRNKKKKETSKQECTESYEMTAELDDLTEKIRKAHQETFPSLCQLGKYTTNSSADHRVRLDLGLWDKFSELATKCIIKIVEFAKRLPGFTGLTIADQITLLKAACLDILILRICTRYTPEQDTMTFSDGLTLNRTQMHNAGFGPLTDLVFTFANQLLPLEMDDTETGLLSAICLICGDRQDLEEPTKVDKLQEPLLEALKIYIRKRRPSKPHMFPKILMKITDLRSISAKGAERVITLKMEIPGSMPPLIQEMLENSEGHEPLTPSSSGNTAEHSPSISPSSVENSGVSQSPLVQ

Assay [11] concerns the target human RAR-related Orphan Receptor gamma (RORg), RORC (gene 6097) (UniProt P51449). Briefly: ATG_RORg_TRANS: Attagene TRANS-FACTORIAL HepG2 Assay for human RAR-related Orphan Receptor gamma (RORg) (AID 2283011; active = hit-call score of the fitted dose curve at least 0.9, where 1 is the maximum). The essentials: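 Readout: reporter transcript induction (RT-PCR, fluorescent primer extension, capillary electrophoresis) after 24 h compound exposure of transiently transfected HepG2 cells carrying a RORg-Gal4 chimera and GAL4-UAS reporters; DMSO served as baseline, with increasing signal fitted.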

For assay [12], the target named is human Retinoic Acid Receptor gamma (RARg), RARG (gene 5916) (UniProt P13631). Put plainly: ATG_RARg_TRANS: Attagene TRANS-FACTORIAL HepG2 Assay for human Retinoic Acid Receptor gamma (RARg) (AID 2283009; active = hit-call score of the fitted dose curve at least 0.9, where 1 is the maximum). In outline: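 Readout: reporter transcript levels via RT-PCR, 6-FAM primer-extension labelling, HpaI digestion and capillary electrophoresis. Cells: HepG2 carrying transfected RARg-GAL4 chimera plus UAS reporter set. Dosing 24 h; DMSO negative control.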
Chain of human Retinoic Acid Receptor gamma (RARg), RARG (gene 5916) (P13631 whole entry, looked up, the tested form may be a part): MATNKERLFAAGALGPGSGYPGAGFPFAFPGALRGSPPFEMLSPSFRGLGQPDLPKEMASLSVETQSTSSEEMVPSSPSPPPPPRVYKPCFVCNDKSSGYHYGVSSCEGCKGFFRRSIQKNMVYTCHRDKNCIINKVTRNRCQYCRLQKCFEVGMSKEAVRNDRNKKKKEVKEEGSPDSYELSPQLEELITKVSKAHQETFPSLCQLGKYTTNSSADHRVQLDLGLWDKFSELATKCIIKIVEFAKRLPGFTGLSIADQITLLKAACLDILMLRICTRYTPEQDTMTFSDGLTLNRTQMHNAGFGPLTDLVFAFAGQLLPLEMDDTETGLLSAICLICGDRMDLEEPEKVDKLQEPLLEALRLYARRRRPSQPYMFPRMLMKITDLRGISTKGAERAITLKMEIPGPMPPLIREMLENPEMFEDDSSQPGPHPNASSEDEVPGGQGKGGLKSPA

Assay [13] addresses Nuclear receptor subfamily 1 group I member 2 (Homo sapiens) (UniProt O75469). Briefly: ATG_PXR_TRANS: Attagene TRANS-FACTORIAL HepG2 Assay for human Pregnane X Receptor (PXR) (AID 2283008; active = hit-call score of the fitted dose curve at least 0.9, where 1 is the maximum). In outline:
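Transactivation by exogenous PXR–GAL4 fusion measured as reporter transcript induction after 24 h compound treatment of transfected human HepG2 cells. Read-out via RT-PCR and capillary electrophoresis of labelled fragments, fitted upward relative to DMSO.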

Assay [14] concerns the target Retinoic acid receptor alpha (Homo sapiens) (UniProt P10276). Briefly: ATG_RARa_TRANS: Attagene TRANS-FACTORIAL HepG2 Assay for human Retinoic Acid Receptor alpha (RARa) (AID 2283005; active = hit-call score of the fitted dose curve at least 0.9, where 1 is the maximum). In outline: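 Reporter transcripts, measured by RT-PCR with fluorescent labeling and capillary electrophoresis after 24 h dosing, reflect activity of an exogenous human RARa–GAL4 fusion in transiently transfected HepG2. Fitted for increase relative to DMSO.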

Inconclusive results are not listed. Activity calls are given as the source filed them. The calls were made as follows, unless noted: active = hit-call score of the fitted dose curve at least 0.9, where 1 is the maximum; inactive = score below 0.9.

Chain of human Peroxisome Proliferator-activated Receptor delta (PPARd), PPARD (gene 5467) (Q03181 whole entry, looked up, the tested form may be a part): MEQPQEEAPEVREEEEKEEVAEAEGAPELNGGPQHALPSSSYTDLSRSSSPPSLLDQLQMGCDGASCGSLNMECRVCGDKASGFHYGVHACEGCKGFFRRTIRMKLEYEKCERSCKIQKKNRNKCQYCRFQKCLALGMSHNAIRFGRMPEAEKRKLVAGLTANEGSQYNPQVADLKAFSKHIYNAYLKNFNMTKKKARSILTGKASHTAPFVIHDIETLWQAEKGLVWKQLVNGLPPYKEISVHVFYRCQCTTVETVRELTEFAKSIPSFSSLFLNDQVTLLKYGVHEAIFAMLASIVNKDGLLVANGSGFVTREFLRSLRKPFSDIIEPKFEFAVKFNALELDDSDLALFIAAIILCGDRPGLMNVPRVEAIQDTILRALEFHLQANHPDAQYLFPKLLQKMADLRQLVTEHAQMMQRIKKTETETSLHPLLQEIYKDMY
Chain of human RAR-related Orphan Receptor gamma (RORg), RORC (gene 6097) (P51449 whole entry, looked up, the tested form may be a part): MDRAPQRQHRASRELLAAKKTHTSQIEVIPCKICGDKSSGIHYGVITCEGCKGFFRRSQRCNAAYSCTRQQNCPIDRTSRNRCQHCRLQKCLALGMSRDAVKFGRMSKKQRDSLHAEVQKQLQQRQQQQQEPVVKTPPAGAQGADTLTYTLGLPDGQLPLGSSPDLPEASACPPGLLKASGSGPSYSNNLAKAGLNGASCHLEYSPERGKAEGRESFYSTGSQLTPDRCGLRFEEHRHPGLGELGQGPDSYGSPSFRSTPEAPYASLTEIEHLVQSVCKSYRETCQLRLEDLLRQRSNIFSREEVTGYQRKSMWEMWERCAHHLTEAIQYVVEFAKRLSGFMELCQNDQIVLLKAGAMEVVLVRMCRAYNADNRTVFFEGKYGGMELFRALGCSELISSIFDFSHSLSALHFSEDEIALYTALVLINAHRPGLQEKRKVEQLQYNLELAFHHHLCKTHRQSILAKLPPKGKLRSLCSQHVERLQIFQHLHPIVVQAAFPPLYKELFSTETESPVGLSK
Chain of human Peroxisome Proliferator-activated Receptor alpha (PPARa), PPARA (gene 5465) (Q07869 whole entry, looked up, the tested form may be a part): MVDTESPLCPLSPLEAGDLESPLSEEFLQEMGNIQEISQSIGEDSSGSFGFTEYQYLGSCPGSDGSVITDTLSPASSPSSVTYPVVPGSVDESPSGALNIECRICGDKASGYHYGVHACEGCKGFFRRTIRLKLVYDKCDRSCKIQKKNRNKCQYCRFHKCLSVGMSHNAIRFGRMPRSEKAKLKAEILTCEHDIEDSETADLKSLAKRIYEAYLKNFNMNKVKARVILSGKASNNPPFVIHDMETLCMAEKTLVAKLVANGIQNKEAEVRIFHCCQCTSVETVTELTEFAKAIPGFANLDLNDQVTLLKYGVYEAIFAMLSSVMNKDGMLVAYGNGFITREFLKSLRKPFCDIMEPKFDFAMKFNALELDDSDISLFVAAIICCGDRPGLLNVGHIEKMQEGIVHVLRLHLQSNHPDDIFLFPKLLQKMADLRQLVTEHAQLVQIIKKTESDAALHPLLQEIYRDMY
Chain of Myc proto-oncogene protein (Homo sapiens) (P01106 whole entry, looked up): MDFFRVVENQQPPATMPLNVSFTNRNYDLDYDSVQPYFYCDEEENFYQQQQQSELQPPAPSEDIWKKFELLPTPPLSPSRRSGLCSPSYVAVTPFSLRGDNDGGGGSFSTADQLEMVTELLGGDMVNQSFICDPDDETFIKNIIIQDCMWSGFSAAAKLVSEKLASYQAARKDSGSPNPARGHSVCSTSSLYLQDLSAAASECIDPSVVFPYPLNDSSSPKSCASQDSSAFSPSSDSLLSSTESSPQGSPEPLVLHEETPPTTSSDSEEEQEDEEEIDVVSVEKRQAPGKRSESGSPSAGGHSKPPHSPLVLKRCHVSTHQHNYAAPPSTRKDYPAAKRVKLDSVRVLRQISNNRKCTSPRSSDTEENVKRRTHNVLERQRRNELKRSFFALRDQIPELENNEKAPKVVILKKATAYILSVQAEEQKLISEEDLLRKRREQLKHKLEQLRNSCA
Chain of Nuclear receptor subfamily 1 group I member 2 (Homo sapiens) (O75469 whole entry, looked up, the tested form may be a part): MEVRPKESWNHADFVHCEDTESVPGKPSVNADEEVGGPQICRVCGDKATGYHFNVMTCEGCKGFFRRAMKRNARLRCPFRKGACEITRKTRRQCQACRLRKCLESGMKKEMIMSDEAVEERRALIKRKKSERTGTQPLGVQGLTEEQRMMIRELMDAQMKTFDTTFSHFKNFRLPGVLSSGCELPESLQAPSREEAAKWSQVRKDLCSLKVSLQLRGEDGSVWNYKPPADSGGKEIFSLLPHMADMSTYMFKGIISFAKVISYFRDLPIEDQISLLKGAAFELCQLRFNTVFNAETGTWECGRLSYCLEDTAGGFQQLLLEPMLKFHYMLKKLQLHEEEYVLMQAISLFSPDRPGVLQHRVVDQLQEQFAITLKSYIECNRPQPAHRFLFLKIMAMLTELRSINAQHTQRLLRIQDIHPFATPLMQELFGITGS
Chain of Cellular tumor antigen p53 (Homo sapiens) (P04637 whole entry, looked up): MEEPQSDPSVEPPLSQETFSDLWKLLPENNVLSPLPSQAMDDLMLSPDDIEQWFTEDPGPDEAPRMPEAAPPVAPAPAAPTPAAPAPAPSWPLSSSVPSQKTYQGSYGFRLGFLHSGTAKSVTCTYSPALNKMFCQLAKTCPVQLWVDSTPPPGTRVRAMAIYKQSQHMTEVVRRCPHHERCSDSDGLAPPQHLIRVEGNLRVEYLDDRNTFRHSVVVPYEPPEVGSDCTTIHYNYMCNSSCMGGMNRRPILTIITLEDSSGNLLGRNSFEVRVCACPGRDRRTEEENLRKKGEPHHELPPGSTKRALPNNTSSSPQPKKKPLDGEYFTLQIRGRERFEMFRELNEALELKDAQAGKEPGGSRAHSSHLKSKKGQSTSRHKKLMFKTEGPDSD

In the case of `COc1cc([C@@H]2c3cc4c(cc3[C@@H](O[C@@H]3O[C@@H]5CO[C@@H](C)O[C@H]5[C@H](O)[C@H]3O)[C@H]3COC(=O)[C@H]23)OCO4)cc(OC)c1O`, the molecule was called inactive in [1], in assay [2], in assay [3], in assay [4], in assay [5] and in [6]. The outcome in assay [7], in [8] and in [9] was inactive.

In the case of `O=C(O)c1cc(C(=O)O)cc([N+](=O)[O-])c1`, the call in assay [1], in assay [2], in assay [3], in assay [4], in assay [5] and in assay [6] was inactive. Moreover, the call in assay [10], in assay [9] and in assay [11] was inactive.

Consider `COC(=O)c1cccnc1`, for which the molecule was classed as inactive in assay [1], in [2], in assay [3], in [4], in assay [5] and in assay [6]. Besides, the molecule was classed as inactive in assay [10], in [12] and in assay [11].

`NCC1CCCC(CN)C1` (stereo unspecified): the call in assay [1], in [2], in assay [3], in assay [4], in [5] and in assay [6] was inactive. In addition, the call in assay [7], in assay [8] and in [13] was inactive.

`c1ccc2[nH]cnc2c1`: the molecule was classed as inactive in [1], in assay [2], in assay [3], in assay [4], in assay [5] and in assay [6]. For the same molecule, the result in assay [14], in assay [13], in assay [12] and in assay [9] was inactive.

As to `COc1ccccc1N=Nc1c(S(=O)(=O)O)cc2cc(S(=O)(=O)O)cc(NC(C)=O)c2c1O`, the molecule was classed as inactive in assay [1], in [2], in assay [3], in assay [4], in assay [5] and in assay [6]. The molecule was classed as inactive in assay [10], in [8], in assay [13], in [12], in assay [9] and in assay [11].

For the molecule `Nc1ccc(Cl)c([N+](=O)[O-])c1`, the molecule was classed as inactive in [1], in [2], in assay [3], in assay [4], in [5] and in assay [6]. Further, the molecule was called inactive in [8], in assay [13] and in assay [11].

Consider `COc1cc(C(C)C)ccc1C`, for which the molecule was classed as inactive in [1], in assay [2], in [3], in assay [4], in assay [5] and in [7]. The molecule was classed as inactive in assay [10], in assay [14], in assay [12] and in assay [11].

Take `ON=C1CCCCC1`: the molecule was called inactive in assay [1], in [2], in [3], in [4], in assay [5] and in assay [6]. In addition, the molecule was called inactive in assay [11].

Turning to `N#Cc1cscn1`, the outcome in assay [1], in assay [2], in assay [3], in assay [4], in assay [5] and in [6] was inactive. In addition, the call in assay [13] was inactive.

On to `N[C@@H](Cc1cc(I)c(Oc2cc(I)c(O)c(I)c2)c(I)c1)C(=O)O`, for which the call in assay [1], in assay [2], in assay [4], in [5] and in assay [7] was inactive. For the same molecule, the AC50 is 36.5 µM (active) in assay [3], 6.06 µM (active) in assay [8] and 3.79 µM (active) in assay [13].

Turning to `ClC(c1ccccc1)(c1ccccc1)c1ccccc1`, the result in assay [1], in assay [2], in [3], in assay [4], in assay [5] and in assay [7] was inactive. Further, the outcome in [10] and in assay [12] was inactive. In assay [13], the AC50 is 2.2 µM (active).

Regarding `CC(C)(CO)[C@@H](O)C(=O)NCCC(=O)O`, the outcome in assay [1], in assay [2], in [3], in assay [4], in assay [5] and in [7] was inactive. Also, the outcome in [13] and in assay [12] was inactive.
